The full data set covers some 7,900 targets. This sample favours those with a hit. About 0.6% of all pairs of compound and target were hits.
Assays:
Test in all cases: log2 fold change, soluble protein after heating vs DMSO (PISA); higher = thermal stabilisation; K562 cells, 10 uM, 30 min; active = over 0.2 and 3.5 SD of the protein, either way, in both replicates (recomputed)
bafetinib = compound: Cc1ccc(NC(=O)c2ccc(CN3CC[C@H](N(C)C)C3)c(C(F)(F)F)c2)cc1Nc1nccc(-c2cncnc2)n1 [bafetinib]
Outline: (§1)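 Soluble protein was quantified by TMTpro 16plex LC-MS/MS after channel sums were equalised. It was obtained as the supernatant after 21,000xg for 90 min from pooled aliquots of K562 cells (2×10^6 cells/mL, 10 μM compound, 30 min) heated for 3 min across 48°C-58°C and extracted in PBS with 0.5% NP-40 at 4°C. Thermal stability values are relative to control samples and come from duplicates. They are given as log2 fold changes.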

[1] = compound: Cc1cccc(CC(=O)N2CCc3c2ccc(-c2cn(C)c4ncnc(N)c24)c3F)n1
Outline: as §1

nilotinib = compound: Cc1cn(-c2cc(NC(=O)c3ccc(C)c(Nc4nccc(-c5cccnc5)n4)c3)cc(C(F)(F)F)c2)cn1 [nilotinib]
Outline: as §1

[2] = compound: Cc1nc(Nc2n[nH]c3c2CN(C(=O)N[C@H](CN(C)C)c2ccccc2)C3(C)C)c2sccc2n1
Outline: as §1

dasatinib = compound: Cc1nc(Nc2ncc(C(=O)Nc3c(C)cccc3Cl)s2)cc(N2CCN(CCO)CC2)n1 [dasatinib]
Outline: as §1

[3] = compound: Cc1ncc(-c2ccnc(Nc3ccc(S(C)(=O)=O)cc3)n2)n1C(C)C
Outline: as §1

[4] = compound: Cn1cc(-c2ccc3c(c2)CCN3C(=O)Cc2cccc(C(F)(F)F)c2)c2c(N)ncnc21
Outline: as §1

[5] = compound: Cn1cc(-c2ccc3nnc(C(F)(F)c4ccc5ncccc5c4)n3n2)cn1
Outline: as §1

tipifarnib = compound: Cn1cncc1[C@@](N)(c1ccc(Cl)cc1)c1ccc2c(c1)c(-c1cccc(Cl)c1)cc(=O)n2C [tipifarnib]
Outline: as §1

mubritinib = compound: FC(F)(F)c1ccc(/C=C/c2nc(COc3ccc(CCCCn4ccnn4)cc3)co2)cc1 [mubritinib]
Outline: as §1

[6] = compound: NC(=O)Nc1cc(-c2cccc(F)c2)sc1C(=O)N[C@H]1CCCNC1
Outline: as §1

[7] = compound: NC(=O)c1cnc(N[C@@H]2CCCC[C@@H]2N)nc1Nc1cccc(-n2nccn2)c1
Outline: as §1

[8] = compound: NC1(c2ccc(-c3nc4ccn5c(=O)[nH]nc5c4cc3-c3ccccc3)cc2)CCC1
Outline: as §1

[9] = compound: NCC(=O)Nc1ccc(-n2nc(C(F)(F)F)cc2-c2ccc3c(ccc4ccccc43)c2)cc1
Outline: as §1

entinostat = compound: Nc1ccccc1NC(=O)c1ccc(CNC(=O)OCc2cccnc2)cc1 [entinostat]
Outline: as §1

vorinostat = compound: O=C(CCCCCCC(=O)Nc1ccccc1)NO [vorinostat]
Outline: as §1

citarinostat = compound: O=C(CCCCCCNC(=O)c1cnc(N(c2ccccc2)c2ccccc2Cl)nc1)NO [citarinostat]
Outline: as §1

silmitasertib = compound: O=C(O)c1ccc2c(c1)nc(Nc1cccc(Cl)c1)c1ccncc12 [silmitasertib]
Outline: as §1

[10] = compound: O=C1NC(=O)C(c2cnc3ccccn23)=C1c1cn2c3c(cc(F)cc13)CN(C(=O)N1CCCCC1)CC2
Outline: as §1

[11] = compound: c1cc(OCCN2CCCCC2)cc(-c2n[nH]c3ccc(-c4nnc[nH]4)cc23)c1
Outline: as §1

Measured: log2 fold change

CTSH (UniProt P09668)
inactive: bafetinib -0.071 | [1] -0.034 | nilotinib 0.166 | [2] 0.03 | dasatinib 0.084 | [3] -0.041 | [4] 0.055 | [5] 0.056 | tipifarnib 0.09 | mubritinib -0.063 | [6] 0.012 | [7] 0.029 | [8] 0.032 | [9] 0.04 | entinostat -0.002 | vorinostat -0.01 | citarinostat -0.02 | silmitasertib 0.005 | [10] 0.022 | [11] 0.197

DPYSL2 (UniProt Q16555)
inactive: bafetinib -0.114 | [1] 0.081 | nilotinib 0.046 | [2] -0.063 | dasatinib 0 | [3] 0.079 | [4] 0.042 | tipifarnib 0.015 | mubritinib -0.048 | [6] 0.053 | [7] 0.01 | [8] 0.014 | [9] -0.056 | entinostat -0.037 | vorinostat 0.276 | citarinostat -0.017 | silmitasertib -0.118 | [10] -0.224 | [11] -0.054

EGR1 (UniProt P18146)
Sequence of UniProt P18146 (P18146 whole entry, looked up): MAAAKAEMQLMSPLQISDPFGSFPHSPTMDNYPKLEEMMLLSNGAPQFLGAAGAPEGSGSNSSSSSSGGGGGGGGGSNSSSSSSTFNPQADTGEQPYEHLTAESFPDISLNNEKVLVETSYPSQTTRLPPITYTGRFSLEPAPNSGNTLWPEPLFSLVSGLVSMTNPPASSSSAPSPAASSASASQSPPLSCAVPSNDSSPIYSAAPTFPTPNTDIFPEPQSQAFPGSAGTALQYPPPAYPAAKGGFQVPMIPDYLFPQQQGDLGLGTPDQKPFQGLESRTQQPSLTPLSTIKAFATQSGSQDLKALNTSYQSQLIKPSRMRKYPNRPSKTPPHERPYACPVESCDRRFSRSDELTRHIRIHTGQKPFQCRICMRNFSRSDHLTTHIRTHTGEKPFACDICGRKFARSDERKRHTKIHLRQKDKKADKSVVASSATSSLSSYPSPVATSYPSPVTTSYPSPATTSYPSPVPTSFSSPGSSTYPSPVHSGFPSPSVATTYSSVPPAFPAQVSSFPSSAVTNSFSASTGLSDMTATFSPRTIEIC
inactive: bafetinib -0.257 | [1] 0.141 | nilotinib -0.001 | [2] -0.352 | [3] -0.295 | [4] -0.24 | [5] -0.106 | tipifarnib 0.139 | mubritinib -0.121 | [6] -0.029 | [7] -0.346 | [8] 0.345 | [9] 0.066 | entinostat 0.091 | vorinostat -0.033 | silmitasertib 0.085 | [10] -0.109

EEF1A1 (UniProt P68104)
inactive: bafetinib -0.114 | nilotinib 0.042 | [2] -0.113 | dasatinib -0.116 | [3] 0.001 | [4] 0.044 | [5] -0.063 | tipifarnib -0.057 | mubritinib -0.033 | [6] -0.046 | [7] 0.084 | [8] 0.091 | [9] 0.191 | entinostat -0.017 | citarinostat -0.04 | silmitasertib -0.11 | [10] 0.023 | [11] 0.07

DAXX (UniProt Q9UER7)
inactive: bafetinib -0.119 | [1] -0.089 | nilotinib 0.055 | [2] -0.106 | dasatinib -0.034 | [3] 0 | [4] 0.061 | [5] -0.016 | tipifarnib 0.034 | [6] 0.093 | [7] -0.103 | [9] -0.08 | entinostat -0.099 | vorinostat 0.034 | citarinostat 0.075 | [11] -0.076

EIF4E2 (UniProt O60573)
inactive: bafetinib -0.055 | nilotinib -0.094 | [2] -0.052 | dasatinib -0.232 | [3] -0.004 | [4] 0.082 | [5] -0.059 | tipifarnib -0.127 | mubritinib 0.035 | [6] 0.054 | [7] -0.015 | [8] 0.085 | [9] -0.048 | entinostat 0.075 | citarinostat 0.245 | silmitasertib 0.019 | [10] 0.003 | [11] 0.079

DNAH5 (UniProt Q8TE73)
Sequence of UniProt Q8TE73 (Q8TE73 whole entry, looked up): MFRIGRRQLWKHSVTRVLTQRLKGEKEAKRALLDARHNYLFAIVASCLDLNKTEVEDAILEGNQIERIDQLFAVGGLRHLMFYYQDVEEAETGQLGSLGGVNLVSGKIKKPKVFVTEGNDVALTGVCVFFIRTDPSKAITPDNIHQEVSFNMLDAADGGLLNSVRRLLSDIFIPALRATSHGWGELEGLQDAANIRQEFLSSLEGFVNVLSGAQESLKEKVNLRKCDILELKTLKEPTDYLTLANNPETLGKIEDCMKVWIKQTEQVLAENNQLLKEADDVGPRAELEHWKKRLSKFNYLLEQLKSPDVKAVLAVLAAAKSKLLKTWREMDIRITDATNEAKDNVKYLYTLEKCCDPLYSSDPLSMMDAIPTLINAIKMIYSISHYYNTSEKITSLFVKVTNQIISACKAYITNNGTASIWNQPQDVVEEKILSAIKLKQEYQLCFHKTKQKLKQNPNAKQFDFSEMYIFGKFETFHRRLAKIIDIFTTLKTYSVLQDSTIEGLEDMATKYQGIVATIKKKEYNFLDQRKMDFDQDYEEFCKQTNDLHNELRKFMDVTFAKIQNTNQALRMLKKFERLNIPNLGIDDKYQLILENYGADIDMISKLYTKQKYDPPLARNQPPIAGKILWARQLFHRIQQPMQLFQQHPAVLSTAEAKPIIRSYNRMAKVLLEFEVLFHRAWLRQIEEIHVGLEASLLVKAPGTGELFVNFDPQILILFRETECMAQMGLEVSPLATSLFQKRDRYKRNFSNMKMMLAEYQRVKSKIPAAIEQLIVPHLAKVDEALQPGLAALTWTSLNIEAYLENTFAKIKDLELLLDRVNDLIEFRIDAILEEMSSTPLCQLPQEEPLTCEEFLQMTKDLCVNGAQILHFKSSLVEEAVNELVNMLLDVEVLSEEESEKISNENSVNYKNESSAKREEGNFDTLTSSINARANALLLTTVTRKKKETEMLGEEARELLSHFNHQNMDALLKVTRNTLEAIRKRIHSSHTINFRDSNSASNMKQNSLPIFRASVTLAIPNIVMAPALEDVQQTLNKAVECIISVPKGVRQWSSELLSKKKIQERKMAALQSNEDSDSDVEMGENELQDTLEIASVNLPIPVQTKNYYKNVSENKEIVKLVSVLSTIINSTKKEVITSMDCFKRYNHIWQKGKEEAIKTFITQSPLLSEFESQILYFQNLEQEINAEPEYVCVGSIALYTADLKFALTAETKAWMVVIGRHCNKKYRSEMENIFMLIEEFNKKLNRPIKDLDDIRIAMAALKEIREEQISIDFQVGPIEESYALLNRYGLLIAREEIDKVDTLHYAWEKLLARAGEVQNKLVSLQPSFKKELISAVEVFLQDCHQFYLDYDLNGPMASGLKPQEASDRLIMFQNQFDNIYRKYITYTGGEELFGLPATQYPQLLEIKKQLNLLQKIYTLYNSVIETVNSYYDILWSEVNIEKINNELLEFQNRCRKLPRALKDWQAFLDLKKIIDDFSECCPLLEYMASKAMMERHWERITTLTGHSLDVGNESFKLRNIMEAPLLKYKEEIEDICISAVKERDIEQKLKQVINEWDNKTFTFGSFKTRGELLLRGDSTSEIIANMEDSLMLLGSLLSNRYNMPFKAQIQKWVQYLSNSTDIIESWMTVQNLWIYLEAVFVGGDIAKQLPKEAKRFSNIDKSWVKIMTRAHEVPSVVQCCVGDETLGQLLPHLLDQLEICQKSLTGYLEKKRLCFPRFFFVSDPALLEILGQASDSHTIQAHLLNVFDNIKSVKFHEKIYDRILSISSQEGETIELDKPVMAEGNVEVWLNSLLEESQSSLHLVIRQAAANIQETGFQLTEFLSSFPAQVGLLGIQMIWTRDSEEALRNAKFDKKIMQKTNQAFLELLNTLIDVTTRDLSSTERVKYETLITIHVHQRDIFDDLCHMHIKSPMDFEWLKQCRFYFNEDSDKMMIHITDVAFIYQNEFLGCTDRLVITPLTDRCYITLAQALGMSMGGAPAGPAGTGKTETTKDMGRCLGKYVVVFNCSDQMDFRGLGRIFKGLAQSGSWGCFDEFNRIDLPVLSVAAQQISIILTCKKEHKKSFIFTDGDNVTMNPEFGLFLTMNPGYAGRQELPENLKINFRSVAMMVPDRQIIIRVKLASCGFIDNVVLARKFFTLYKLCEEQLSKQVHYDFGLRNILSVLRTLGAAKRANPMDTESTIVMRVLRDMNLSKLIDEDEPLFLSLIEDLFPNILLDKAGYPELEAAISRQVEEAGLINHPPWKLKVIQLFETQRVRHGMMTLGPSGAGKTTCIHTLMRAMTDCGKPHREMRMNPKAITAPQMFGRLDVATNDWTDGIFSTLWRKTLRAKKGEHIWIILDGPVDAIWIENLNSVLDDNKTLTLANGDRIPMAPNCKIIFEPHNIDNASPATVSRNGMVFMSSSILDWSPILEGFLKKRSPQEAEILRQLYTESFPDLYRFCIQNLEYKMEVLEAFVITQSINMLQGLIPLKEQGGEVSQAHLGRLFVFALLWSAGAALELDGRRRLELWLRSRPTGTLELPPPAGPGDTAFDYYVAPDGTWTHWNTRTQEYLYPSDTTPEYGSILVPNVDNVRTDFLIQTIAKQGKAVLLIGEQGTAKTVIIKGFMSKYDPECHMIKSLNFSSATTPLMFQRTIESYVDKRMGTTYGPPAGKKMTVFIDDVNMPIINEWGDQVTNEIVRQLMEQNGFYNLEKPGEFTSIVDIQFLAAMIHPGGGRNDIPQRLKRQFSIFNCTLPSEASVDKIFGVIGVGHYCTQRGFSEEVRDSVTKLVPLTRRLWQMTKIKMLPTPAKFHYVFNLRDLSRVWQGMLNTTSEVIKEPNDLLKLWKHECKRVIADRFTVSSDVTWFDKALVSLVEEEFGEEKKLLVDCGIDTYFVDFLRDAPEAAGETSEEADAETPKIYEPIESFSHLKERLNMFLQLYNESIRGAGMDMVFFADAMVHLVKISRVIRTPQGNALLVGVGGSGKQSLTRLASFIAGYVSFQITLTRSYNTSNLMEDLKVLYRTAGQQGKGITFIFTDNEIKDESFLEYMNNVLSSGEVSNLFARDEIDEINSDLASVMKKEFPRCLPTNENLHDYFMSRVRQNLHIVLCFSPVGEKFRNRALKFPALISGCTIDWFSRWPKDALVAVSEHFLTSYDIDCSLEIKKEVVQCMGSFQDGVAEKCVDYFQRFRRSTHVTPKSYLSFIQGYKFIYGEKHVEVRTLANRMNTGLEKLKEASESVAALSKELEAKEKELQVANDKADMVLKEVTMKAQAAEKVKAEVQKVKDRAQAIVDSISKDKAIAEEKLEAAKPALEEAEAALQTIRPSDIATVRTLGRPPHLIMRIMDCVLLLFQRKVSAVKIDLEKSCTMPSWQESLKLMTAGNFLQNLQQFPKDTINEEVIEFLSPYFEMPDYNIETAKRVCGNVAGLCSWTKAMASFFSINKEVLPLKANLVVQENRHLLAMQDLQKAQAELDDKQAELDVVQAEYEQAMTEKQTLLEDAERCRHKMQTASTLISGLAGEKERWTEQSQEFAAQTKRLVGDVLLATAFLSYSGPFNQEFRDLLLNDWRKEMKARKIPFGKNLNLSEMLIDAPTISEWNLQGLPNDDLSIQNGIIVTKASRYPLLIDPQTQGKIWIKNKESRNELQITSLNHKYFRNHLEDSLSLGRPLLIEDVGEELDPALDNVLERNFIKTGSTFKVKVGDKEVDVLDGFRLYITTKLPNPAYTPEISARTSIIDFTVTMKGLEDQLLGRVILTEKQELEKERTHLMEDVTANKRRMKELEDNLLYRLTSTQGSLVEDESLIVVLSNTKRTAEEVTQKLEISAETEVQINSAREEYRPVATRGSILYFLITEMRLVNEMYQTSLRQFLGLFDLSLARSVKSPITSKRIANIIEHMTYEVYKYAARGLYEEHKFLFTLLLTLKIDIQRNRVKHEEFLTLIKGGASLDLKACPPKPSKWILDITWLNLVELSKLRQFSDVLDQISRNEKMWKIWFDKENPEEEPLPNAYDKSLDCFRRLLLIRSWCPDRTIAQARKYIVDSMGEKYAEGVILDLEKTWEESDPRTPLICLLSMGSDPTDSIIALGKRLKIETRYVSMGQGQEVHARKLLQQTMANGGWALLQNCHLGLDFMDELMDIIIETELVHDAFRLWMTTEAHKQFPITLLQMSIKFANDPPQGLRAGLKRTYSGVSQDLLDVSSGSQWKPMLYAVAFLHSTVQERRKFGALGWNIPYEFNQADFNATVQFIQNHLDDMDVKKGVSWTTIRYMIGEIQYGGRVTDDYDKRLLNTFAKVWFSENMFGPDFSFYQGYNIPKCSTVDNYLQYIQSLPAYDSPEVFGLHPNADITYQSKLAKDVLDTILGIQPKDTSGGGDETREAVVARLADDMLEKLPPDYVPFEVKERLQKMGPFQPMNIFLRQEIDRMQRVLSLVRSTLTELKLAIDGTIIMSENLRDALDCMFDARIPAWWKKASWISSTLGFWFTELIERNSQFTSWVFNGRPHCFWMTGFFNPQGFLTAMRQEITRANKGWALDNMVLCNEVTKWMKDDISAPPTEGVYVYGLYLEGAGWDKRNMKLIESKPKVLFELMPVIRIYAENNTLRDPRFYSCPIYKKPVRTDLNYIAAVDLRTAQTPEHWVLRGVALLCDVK
inactive: bafetinib -0.065 | [1] -0.084 | nilotinib -0.006 | [2] 0.015 | dasatinib 0.085 | [3] -0.015 | [4] 0 | [5] -0.06 | tipifarnib 0.267 | mubritinib 0.032 | [6] -0.029 | [8] -0.077 | [9] 0.016 | entinostat -0.037 | vorinostat -0.103 | citarinostat 0.047 | silmitasertib 0.001 | [10] 0.014 | [11] 0.029

EHD2 (UniProt Q9NZN4)
inactive: bafetinib -0.051 | [1] 0.008 | nilotinib -0.062 | [2] 0.01 | dasatinib -0.112 | [3] 0.003 | [4] 0.012 | [5] -0.031 | tipifarnib -0.028 | mubritinib -0.061 | [6] -0.034 | [7] -0.048 | [8] -0.072 | [9] -0.096 | entinostat 0.033 | vorinostat 0.055 | citarinostat 0.048 | silmitasertib 0.012 | [10] -0.04 | [11] -0.015

— the supplement of paper PMC10849652
